Bioassay records deposited in PubChem by several laboratories.
Only some compounds are listed: those with a hit (about 3.4% of all), similar ones and a draw of the others.
HSF1 inhib = HSF1 inhibition; NIH3T3-HGL HSE-luciferase, MG132-induced, luminescence 8 h; hits give low values; activity change, negative = inhibition, % at 7.5 µM (by protocol); actives 0.77% (n = 300,000); AID 2098;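 active means more than half of replicate wells show activity change below -50%, luminescence cut by over half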;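 further: luciferase reports HSF-1 transcriptional activity via heat shock element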
PG9 Ab binder = binds the HIV-1 gp120 antibody PG9; TR-FRET gp120-PG9 antibody binding; inhibition, % at 6.7 µM; actives 0.43% (n = 360,000); in the data active means inhibition above about 8.5%
SMARCA2 act = activators of SMARCA2 function | MG213 cells, MMTV-luciferase reporter, dexamethasone, overnight | activation, % at 9.1 µM | actives 1% (n = 370,000); in the data active means activation above about 7.8%
HSP90 inh = HSP90 refolding inhibition in rabbit reticulocyte lysate | actives 0.91% (n = 290,000) | inhibition, % at 5.6 µM | luciferase refolding luminescence, 3 h;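 active means inhibition above the screen-wide mean plus 3 SD, computed separately per campaign, cut at about 16% in these data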;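 further: inhibitors lower the luminescence because luciferase stays unfolded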
FXN GAA850 act = increases GAA850 frataxin promoter reporter activity. AID 540364. actives 0.56% (n = 360,000). HEK293 lucGAA850 FXN promoter luciferase reporter, 24 h; percent of 10 µM SAHA response. activation, % at 6 µM;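 active means activation above the average of all compounds screened plus 3 SD, cutoff fixed separately per campaign, cut at about 7.5% in these data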
AI-2 QS modul = Vibrio harveyi AI-2 quorum sensing modulation; Vibrio harveyi JMH597 AI-2 luminescence/OD600 ratio, 9 h; hits give low values; strain lacks LuxN and CqsS sensors; 0 = neutral-control median; activity change, % at 7.5 µM; actives 0.4% (n = 300,000); in the data active means activity change below about -75%, passing the limit was not always enough;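 further: luminescence divided by OD600 gain over 9 h not by final OD600 alone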
PG9 binder conf = confirmation of small molecules binding HIV-1 gp120 antibody PG9; shares compounds with PG9 Ab binder; TR-FRET PG9 antibody binding, biochemical; inhibition, % at 6.7 µM; actives 90% (n = 1,500); AID 651571; in the data active means inhibition above about 9%
PGV04 counter = counter-screen for PG9 binders: binding control antibody PGV04; shares compounds with PG9 Ab binder; actives 95% (n = 1,500); inhibition, % at 6.7 µM; AID 651604; TR-FRET PGV04 antibody-gp120 binding, biochemical; in the data active means inhibition above about 9.5%
SMARCA2 act conf = SMARCA2 activation, confirmation screen; shares compounds with SMARCA2 act; AID 652260; actives 30% (n = 3,500); activation, % at 9.1 µM; MG213 cells, MMTV-luciferase with dexamethasone, luminescence, overnight; MG213 cells expressing E1A, Rb sequestered; DMSO wells 0%, reference activator 100%;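 active means activation above its plate's cutoff, the mean activation of tested wells plus 3 SD, cut at about 7.9% in these data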
GAL4-VP16 Luc = activates GAL4-VP16 luciferase, flagging SMARCA2 activator hits; activation, % at 9.1 µM; HEK293 GAL4-VP16 pG5luc reporter, luciferase luminescence; scaled: DMSO wells 0%, SAHA wells 100%; AID 686939; shares compounds with SMARCA2 act; actives 41% (n = 3,500);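 active means activation above the solvent-only control well mean plus 3 SD, averaged across control plates, cut at about 5.2% in these data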
A number is an active result; n = inactive; x = no result given.

SMILES | HSF1 inhib | PG9 Ab binder | SMARCA2 act | HSP90 inh | FXN GAA850 act | AI-2 QS modul | SMARCA2 act conf | GAL4-VP16 Luc | others
COc1ccc2c(c1)c1nc3n(c(=O)c1n2CC(=O)Nc1ccccc1)CCCS3 | n | 13.4 | 10.8 | n | n | n | n | n | PG9 binder conf=26.5;PGV04 counter=35.7
COC(=O)c1cc(-c2ccc(Cl)s2)c(=O)n2c1CCC2 | x | x | n | x | x | x | x | x
CC(C#N)(Cc1ccccc1)Nc1ccccc1 (configuration not stated) | n | n | 10 | x | n | n | n | n
COc1ccc(-c2ccc(SCC(=O)NC3CCCCC3)nn2)cc1OC | n | n | 8.5 | n | n | n | 11 | n
COc1ccccc1-c1nnc(Nc2nc3c(OC)cccc3s2)o1 | n | 10.7 | 14.8 | n | n | n | n | 24.4 | PG9 binder conf=22.6;PGV04 counter=25.6
O=C1c2ccccc2C(c2nnnn2Cc2ccccc2)N1Cc1cccc(F)c1 (configuration not stated) | x | n | n | x | x | x | x | x
O=C(CCn1nnc(-c2cccs2)n1)N1CCCCC1 | x | x | 9.0 | x | x | x | n | n
CCOC(=O)c1nn(-c2ccc(Cl)cc2)c2nc(-c3ccc(C)cc3)c(C#N)c(=O)n12 | n | n | n | n | n | n | x | x
O=C(Nc1nc(=O)c2ccccc2s1)c1ccc(F)cc1 | n | 41.5 | 19.5 | n | n | n | 8.1 | 8.0 | PG9 binder conf=65.8;PGV04 counter=78.0
CC(C)(C)c1ccc(NC(=O)Nc2ccc(OCC(=O)N3CCOCC3)cc2)cc1 | n | n | 8.2 | n | n | n | n | 15
CC(C)(C)C(=O)Nc1ccnn1C1CCN(C(=O)c2ccc(Cl)cc2F)CC1 | n | n | 14 | n | n | n | n | n
O=C(NCc1ccccc1)[C@@H]1CCCN1C(=O)[C@H]1CCCN1C(=O)N1CCCCC1 | x | n | n | x | x | x | x | x
O=C(/C=C/c1ccccc1Cl)Nc1cccnc1 | n | n | 9.0 | n | n | n | 8.3 | 7.5
CC(COc1ccc(OC(F)(F)F)cc1)CN1CCC(C(O)(c2ccccc2)c2ccccc2)CC1 (configuration not stated) | x | x | n | x | x | x | x | x
CCOC(=O)/C(C#N)=C/c1c(N2CCN(c3ccccc3)CC2)nc2ccccn2c1=O | n | n | 9.9 | n | n | n | n | n
O=C(OC1CCOC1=O)c1ccc2ncsc2c1 (configuration not stated) | n | n | 12 | n | n | n | n | n
CC(=O)Nc1nnc(Cc2ccccc2)s1 | n | n | 12.8 | n | n | n | n | n
O=C(Nc1ccc2nn(-c3ccccc3)nc2c1)c1ccco1 | n | n | n | n | n | n | x | x
CCN(CC)CCNc1nc2cc(OC)c(OC)cc2c2nc(-c3ccccc3)nn12 | n | n | 9.7 | n | n | n | 26 | n
Cc1cc(C)cc(NC(=O)CCc2nc3sc4c(c3c(=O)[nH]2)CCCC4)c1 | n | 10.9 | 24.2 | x | n | n | 28.0 | n | PG9 binder conf=16.8;PGV04 counter=23.2
CS(=O)(=O)c1ncc(Cl)c(C(=O)Nc2ccc(N3CCOCC3)cc2)n1 | n | x | x | n | n | n | x | x
Cn1c(-c2nnn(-c3ccc(F)cc3)n2)cc2ccccc21 | n | n | 8.8 | n | x | n | n | 8.4
Cc1ccc(NS(=O)(=O)c2c(C(=O)N3CCOCC3)c(C)n(C)c2C)cc1 | n | n | n | n | n | n | x | x
CC(=O)N1c2ccccc2N=C(c2ccc3c(c2)OCO3)C1C(=O)NCc1ccccc1 (configuration not stated) | x | n | 10.8 | x | x | x | n | n
CC(=O)Nc1nnc(COc2ccccc2)s1 | n | n | 8.4 | n | n | n | n | n
SMILES | HSF1 inhib | PG9 Ab binder | SMARCA2 act | HSP90 inh | FXN GAA850 act | AI-2 QS modul | SMARCA2 act conf | GAL4-VP16 Luc | others
Cc1ccc(SCc2cn3c(C)csc3n2)cc1 | n | n | 10 | n | n | n | n | 8.8
C/C(=N/NC(=O)c1ccc2c(c1)OCO2)c1ccc(NC(=O)c2ccc(F)cc2)cc1 | x | n | 8.3 | n | n | n | n | 7.2
C/C(=N\NC(=O)c1cccc(Cl)c1)c1cccc(NC(=O)c2ccco2)c1 | n | n | n | n | n | n | x | x
Cc1ccc(SCCNC(=S)Nc2ccccc2)cc1 | n | n | 8.8 | n | n | n | n | n
Cc1c(F)cccc1NS(=O)(=O)c1ccccc1C#N | n | n | 9.2 | n | n | n | n | n
COc1ccc(NC(=O)CN2CCCC2)cc1 | n | n | n | n | n | n | x | x
Nc1ccc(S(=O)(=O)Nc2cnc3ccccc3n2)cc1 | n | n | n | n | n | n | x | x
Cc1nc(-c2ccc(Cl)cc2)sc1C(=O)O | n | n | n | n | n | n | x | x
CC(C)(C)OC(=O)N1CCC2CCN(S(C)(=O)=O)CC21 (configuration not stated) | x | n | n | x | x | x | x | x
O=C(NCCCN1CCC(Cc2ccccc2)CC1)C1CCC(=O)N1C1CCCC1 (configuration not stated) | n | n | n | n | n | n | x | x
Cc1nc(-c2ccccc2)sc1C(=O)O | n | n | n | n | n | n | x | x
CC(CN1C(C)CCCC1C)OC(=O)c1ccccc1Br (configuration not stated) | n | n | 8.4 | n | n | n | n | n
CCCCCCCCN1C(=O)N(Cc2ccc(OC)cc2)S(=O)(=O)c2ccc(F)cc21 | x | n | n | x | x | x | x | x
COC(=O)c1ccc2nc(-c3ccco3)c(Cc3ccsc3)n2c1 | x | n | n | x | x | x | x | x
CCCC(=O)Nc1ccc(S(=O)(=O)N2CCCC2)cc1 | n | n | n | n | n | n | x | x
CCOc1ccc(OCc2ccc(C(=O)N/N=C(\C)c3ccccn3)cc2)cc1 | n | n | n | n | n | n | x | x
CN1CCCCC(NC(=O)c2cccc(F)c2)C1=O (configuration not stated) | x | n | n | x | x | x | x | x
O=C(CCc1ccccc1)NCc1ccccc1 | n | n | n | n | n | n | x | x
Cc1ccc(O)c(N=CC2=C(O)c3ccccc3C2=O)c1 | n | 17.5 | 8.4 | n | n | n | 18.8 | 13.7 | PG9 binder conf=24.3;PGV04 counter=31.0
COc1ccccc1Nc1nc(N)nc(CSC(=S)N2CCN(c3ccccc3)CC2)n1 | n | n | 8.7 | n | n | n | n | n
